We go through eleven compounds from PMC5540273 (PLoS ONE, 2017).

Among the test systems are TSSK1B; TSSK3; TTK; TXK; TYRO3; ULK1; ULK2; ULK3; VRK2; WEE1; WEE2; WNK1; WNK2; WNK3; WNK4.
Holding throughout (details): concentration: 1 μM, replicates: in singlicate; n = 1
For assay [1], the system named is TYK2(JH1domain-catalytic).
The test system of assay [2] is TYK2(JH2domain-pseudokinase).
A further assay has as its system T1, VEGFR2.
T1 construct: gene KDR

The test system of another assay is T2, VPS34.
T2 construct: gene PIK3C3

The subject of another assay is T3, YANK1.
T3 construct: gene STK32A
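Further: KINOMEscan kinase panel screen.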

With `CSc1ccc(-c2nc3n(c2-c2ccncc2)CCC3)cc1` [SKF-105561], the “%Inh” value was found to be 0% with TSSK1B; 0% in the assay with TSSK3; 14% in the assay with TTK; 11% with TXK; 0% in assay [1]; 0% in [2]. Besides, the “%Inh” value stood at 0% in the assay on TYRO3; 18% with ULK1; 0% in the assay with ULK2; 33% in the assay with ULK3; 11% in the assay on VEGFR2; 19% in the assay on VPS34. Also, the “%Inh” value with VRK2 worked out at 3%; with WEE1 it was 0%; with WEE2, 7%; in the assay on WNK1, 24%; in the assay with WNK2 it was 21%; in the assay on WNK3 it was 30%. Moreover, the “%Inh” value with WNK4 came out at 3%; in the assay with YANK1, 0%.
For `CC[C@@H]1CO[C@H](C(=O)Nc2ccccc2)CN1c1cc(-c2ccc3c(N)n[nH]c3c2)nc(NC)n1` [GSK2376236], the “%Inh” value worked out at 0% in the assay on TSSK1B; 13% in the assay with TSSK3; 0% in the assay on TTK; 0% in the assay with TXK; 0% in [1]; 0% in [2]. For the same compound, the “%Inh” value turned out to be 0% in the assay on TYRO3; 13% with ULK1; 10% in the assay on ULK2; 4% in the assay on ULK3; 8% with VEGFR2; 12% with VPS34. Also, the “%Inh” value was 0% with VRK2; 2% in the assay on WEE1; 0% in the assay on WEE2; 4% with WNK1; 10% in the assay with WNK2; 5% in the assay with WNK3. The “%Inh” value in the assay with WNK4 was found to be 0%; in the assay with YANK1 it was 41%.
`CNc1nc(-c2ccc3c(N)n[nH]c3c2)cc(N2C[C@@H](C(=O)NC3CCCCC3)OC[C@H]2C)n1` [GSK2375584]: the “%Inh” value in the assay on TSSK1B was determined as 0%; in the assay with TSSK3, 23%; in the assay with TTK it was 7%; in the assay on TXK, 0%; in assay [1], 0%; in assay [2], 12%. In addition, the “%Inh” value in the assay with TYRO3 is given as 0%; in the assay with ULK1, 0%; with ULK2 it was 0%; with ULK3, 0%; in the assay with VEGFR2, 17%; in the assay on VPS34, 0%. Moreover, the “%Inh” value is 43% with VRK2; 29% with WEE1; 3% in the assay with WEE2; 5% in the assay with WNK1; 25% with WNK2; 28% with WNK3. The “%Inh” value is given as 41% in the assay with WNK4 and 7% in the assay with YANK1.
For `Fc1ccc(-c2nn3cccc(F)c3c2-c2ccncc2)cc1` [GW475620], the “%Inh” value in the assay with TSSK1B is 0%; with TSSK3, 14%; in the assay on TTK, 14%; in the assay with TXK, 5%; in [1], 22%; in assay [2], 9%. Moreover, the “%Inh” value with TYRO3 is given as 0%; in the assay with ULK1 it was 12%; with ULK2 it was 0%; in the assay with ULK3 it was 12%; with VEGFR2, 1%; in the assay with VPS34, 15%. Further, the “%Inh” value with VRK2 is reported as 22%; in the assay with WEE1 it was 0%; with WEE2, 5%; in the assay on WNK1, 5%; in the assay with WNK2, 20%; in the assay with WNK3 it was 5%. Further, the “%Inh” value is on record as 9% in the assay with WNK4 and 28% with YANK1.
As for `O=C(Nc1n[nH]c2nc(-c3ccco3)c(Br)cc12)C1CCN(Cc2ccccc2)C1.O=C(O)[C@H](O)[C@@H](O)C(=O)O` (stereo not shown) [SB-742034], the “%Inh” value in the assay with TSSK1B amounted to 0%; with TSSK3, 0%; in the assay on TTK, 4%; in the assay on TXK it was 0%; in assay [1], 5%; in assay [2] it was 0%. Besides, the “%Inh” value came out at 0% with TYRO3; 5% with ULK1; 19% in the assay on ULK2; 6% with ULK3; 7% with VEGFR2; 0% with VPS34. Moreover, the “%Inh” value in the assay with VRK2 worked out at 0%; in the assay with WEE1 it was 0%; in the assay with WEE2, 8%; in the assay with WNK1, 0%; with WNK2 it was 0%; with WNK3, 0%. For the same compound, the “%Inh” value was 2% in the assay with WNK4 and 0% in the assay on YANK1.
On to `CCn1c(-c2ccccc2)nc2cnccc21` [SB-733416], for which the “%Inh” value in the assay with TSSK1B amounted to 32%; with TSSK3 it was 14%; with TTK, 0%; with TXK it was 9%; in assay [1], 24%; in assay [2], 45%. The “%Inh” value in the assay with TYRO3 is reported as 0%; with ULK1, 20%; in the assay with ULK2 it was 0%; in the assay on ULK3 it was 14%; in the assay with VEGFR2, 0%; in the assay on VPS34, 0%. The “%Inh” value is 34% in the assay with VRK2; 8% with WEE1; 2% in the assay on WEE2; 17% in the assay with WNK1; 0% in the assay with WNK2; 26% in the assay on WNK3. The “%Inh” value in the assay on WNK4 is 19%; with YANK1, 0%.
With `O=C1NC(=O)C(c2ccc(Cl)cc2)=C1Nc1cccc(Cl)c1` [SB-317651], the “%Inh” value in the assay on TSSK1B was 0%; in the assay with TSSK3, 18%; with TTK, 0%; in the assay on TXK, 12%; in assay [1] it was 0%; in assay [2] it was 0%. Moreover, the “%Inh” value was 0% with TYRO3; 11% in the assay on ULK1; 25% in the assay with ULK2; 1% in the assay on ULK3; 0% with VEGFR2; 90.2% with VPS34. Further, the “%Inh” value in the assay on VRK2 came out at 90.5%; in the assay on WEE1 it was 0%; with WEE2 it was 29%; with WNK1, 0%; in the assay on WNK2, 27%; in the assay on WNK3 it was 0%. The “%Inh” value in the assay with WNK4 and in the assay with YANK1 was 0% throughout.
`COc1ccc(Nc2nccc(N3CCC(NC(=O)C(C)c4ccc(Cl)cc4)C3)n2)cc1` (stereo not shown) [GSK1379735]: the “%Inh” value in the assay with TSSK1B is 1%; in the assay on TSSK3, 24%; with TTK, 29%; in the assay on TXK, 21%; in assay [1], 28%; in assay [2], 1%. Besides, the “%Inh” value in the assay on TYRO3 was found to be 22%; in the assay with ULK1 it was 9%; in the assay on ULK2, 9%; with ULK3, 9%; with VEGFR2 it was 0%; in the assay on VPS34, 15%. Moreover, the “%Inh” value in the assay on VRK2 was determined as 0%; in the assay with WEE1 it was 16%; in the assay with WEE2, 0%; with WNK1, 6%; with WNK2, 31%; with WNK3 it was 8%. In addition, the “%Inh” value was 0% in the assay on WNK4 and 69% with YANK1.
As to `COc1ccc(CSc2nnc(-c3ccc4nccn4c3)o2)cc1C(F)(F)F`, the “%Inh” value in the assay with TSSK1B is 0%; in the assay with TSSK3 it was 1%; with TTK, 64%; in the assay on TXK it was 6%; in assay [1], 8%; in [2] it was 5%. The “%Inh” value in the assay on TYRO3 is recorded as 3%; with ULK1 it was 0%; in the assay on ULK2, 4%; in the assay with ULK3 it was 0%; in the assay with VEGFR2, 10%; in the assay on VPS34, 7%. Besides, the “%Inh” value in the assay on VRK2 was found to be 7%; in the assay on WEE1 it was 9%; in the assay on WEE2, 0%; with WNK1, 0%; in the assay on WNK2, 0%; with WNK3, 0%. The “%Inh” value worked out at 2% with WNK4 and 20% with YANK1.
In the case of `COc1cccc(CNC(=O)NC2CCN(c3ccnc(Nc4ccc(F)cc4)n3)C2)c1` (stereo not shown) [GSK1379723], the “%Inh” value in the assay on TSSK1B amounted to 1%; in the assay with TSSK3, 16%; with TTK, 17%; with TXK it was 100%; in [1] it was 20%; in assay [2], 22%. In addition, the “%Inh” value with TYRO3 was determined as 17%; in the assay on ULK1, 19%; with ULK2 it was 1%; in the assay with ULK3, 4%; in the assay on VEGFR2, 1%; in the assay with VPS34, 0%. The “%Inh” value stood at 0% with VRK2; 3% in the assay on WEE1; 12% with WEE2; 6% in the assay on WNK1; 13% in the assay on WNK2; 5% in the assay on WNK3. Further, the figures for the “%Inh” value with WNK4 and in the assay on YANK1 were 7% and 0%, respectively.
Take `Cc1cnc(N)c(/C=C/c2cncc(C(=O)NCCc3ccc(Cl)cc3Cl)c2)c1.Cl` [GSK190937]: the “%Inh” value in the assay with TSSK1B was determined as 6%; in the assay with TSSK3, 0%; with TTK, 0%; with TXK, 4%; in assay [1], 0%; in assay [2], 9%. Moreover, the “%Inh” value in the assay with TYRO3, in the assay on ULK1, with ULK2, with ULK3, in the assay on VEGFR2 and with VPS34 was 0% each time. The “%Inh” value with VRK2 is recorded as 26%; with WEE1 it was 5%; in the assay with WEE2 it was 0%; in the assay with WNK1, 3%; in the assay with WNK2, 4%; in the assay on WNK3, 30%. The “%Inh” value in the assay on WNK4 worked out at 4%; with YANK1, 0%.
